# PubChem BioAssay AID651820 (National Center for Advancing Translational Sciences (NCATS), 2012)
# In all, about 340,000 compounds went through this assay and about 12,000 (3.5%) were called active. Not shown: some 18% with an inconclusive outcome. The call rests on the fitted dose curve; in most records, active means well fitted inhibition curve with a large enough effect; inconclusive means small, poorly fitted or top-dose-only effect, or another doubt; inactive means no such curve, though single readings can be large or run the other way. Many of the other results were omitted from the sample, so actives are more common in it than they were.
# Assay: qHTS Assay for Inhibitors of Hepatitis C Virus (HCV)
# Conditions: Huh7.5.1 HCVcc-Cre infection, luciferase reporter, 44 h; series mostly up to 41.8 µM; activity change, negative = inhibition: at the top concentration
# Procedure, shortened: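 Cells seeded at 1,000/well and cultured 4 h, then compounds added followed by HCVcc-Cre virus (~0.5 moi). After 44 h further culture, luciferase substrate was added, plates held 15 min at room temperature, and luminescence read for 15 sec.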
# On the % scale 0 is the no-effect control and ±100 the full control effect; potency means the concentration at half of the fitted maximal effect.
SMILES,"activity change, negative = inhibition",Potency
O=C(/C=C/c1ccccc1[N+](=O)[O-])OC1CCCCC1=O (centres undefined),-0.487% (inactive),–
O=C(Nc1ccc(NC(=O)c2ccccc2F)cc1)c1ccccc1F,4.39% (inactive),–
O=c1[nH]c(N2CCN(Cc3ccc4c(c3)OCO4)CC2)nc2c1CCCC2,2.31% (inactive),–
CC1CCCCC1NC(=O)/C(C#N)=C/C=C/c1ccccc1[N+](=O)[O-] (centres undefined),–,11.2 µM (active)
CCc1nnc(NC(=O)c2cc(S(=O)(=O)N3CCCCC3)ccc2C)s1,9.73% (inactive),–
COc1ccc(OCCCC(=O)OC(C)C(=O)Nc2ccccc2[N+](=O)[O-])cc1 (centres undefined),0.431% (inactive),–
CN(CC(=O)Nc1cccc(F)c1)C(=O)C1CSC2(C)CCC(=O)N12 (centres undefined),6.19% (inactive),–
Cc1ccc(C(=O)CSc2ccccc2C(=O)O)cc1,12.5% (inactive),–
CCc1cccc(NC(=O)COC(=O)c2cc(=O)c3ccccc3o2)c1,0.189% (inactive),–
CCOC(=O)C1=C(c2ccccc2)NC(=S)NC1c1ccc(Cl)cc1 (centres undefined),–,11.2 µM (active)
CC(C)(C)NS(=O)(=O)NC(=O)C1=C(N2CCCC2)COC1=O,0.465% (inactive),–
COc1ccc(C(=O)O)cc1S(=O)(=O)NC1CCN(Cc2ccccc2)CC1,19.7% (inactive),–
CCCc1nnc(SCC(=O)Nc2ccc(C(=O)OCC)cc2)o1,10.9% (inactive),–
O=C(CCc1nc2sc3c(c2c(=O)[nH]1)CCCC3)NCC(=O)Nc1ccccc1Br,16.5% (inactive),–
CC(C)(c1ccccc1)c1ccc(OCCN)cc1,-16.6% (inactive),–
Oc1c(CN2CCN(c3ccc(F)cc3)CC2)cc(Cl)c2cccnc12,–,3.55 µM (active)
Cc1cc([N+](=O)[O-])ccc1NS(=O)(=O)c1ccccc1,-10.6% (inactive),–
Nc1ccn(CC(=O)N2CCN(c3ccccn3)CC2)c(=O)n1,5% (inactive),–
C[C@H](OC(=O)n1ccnc1)[C@@H]1O[C@@]2(C)CCC[C@@H]1O2,4.05% (inactive),–
Cc1noc(C)c1NC(=O)Nc1ccc2c(c1)C(=O)N([C@H](C)CO)C[C@H](C)[C@@H](CN(C)C(=O)Nc1ccc(C(F)(F)F)cc1)O2,–,3.98 µM (active)
COC(=O)CNS(=O)(=O)c1ccc(OC)cc1,32.7% (inactive),–
CC(=NNC(=O)c1ccc2nc[nH]c2c1)c1ccc(Br)cc1,-2.36% (inactive),–

SMILES,"activity change, negative = inhibition",Potency
CC1=CC(=NNS(=O)(=O)c2ccc([N+](=O)[O-])cc2)CC(C)(C)C1,2.6% (inactive),–
Cc1cc(C)n2nc(C(=O)OCC(=O)N(CCC#N)c3ccc(F)cc3)nc2n1,24.9% (inactive),–
O=C(O)c1ccc(S(=O)(=O)N2CCC(Cc3ccccc3)CC2)cc1,17% (inactive),–
CCOc1ccc(CC(=O)Nc2ccc(S(=O)(=O)Nc3cc(C)on3)cc2)cc1OCC,-0.179% (inactive),–
OCC1(CO)CC2(C1)CC(CO)(CO)C2,3.43% (inactive),–
Cn1c(=O)[nH]c(=O)c2c1nc(Br)n2CCCCSc1nc2ccccc2o1,–,12.6 µM (active)
O=C(NCCN1CCOCC1)c1cccc(S(=O)(=O)Nc2ccc(F)cc2)c1,3.15% (inactive),–
CCOc1ccccc1C(=O)NCCCn1ccnc1,31.5% (inactive),–
Cc1cc2oc3ccc(NCCC4CCCN4C)cc3c(=O)c2cc1C (centres undefined),–,14.1 µM (active)
COc1ccccc1NC(=O)N1C[C@@H]2C[C@@H](C1)c1cccc(=O)n1C2,–,1 µM (active)
Cc1noc(C)c1NC(=O)Nc1ccc2c(c1)C(=O)N([C@H](C)CO)C[C@H](C)[C@@H](CN(C)C(=O)Nc1ccccc1)O2,14.4% (inactive),–
Cc1cc(C)n2nc(C(=O)OC(C)C(=O)c3cc(C)c(C)cc3C)nc2n1 (centres undefined),3.37% (inactive),–
CCN(CC)S(=O)(=O)c1ccc(N2CCCC2)c(NC(=O)c2ccc([N+](=O)[O-])o2)c1,–,10 µM (active)
Cc1csc(NC(=O)C2=COCCO2)n1,-13.4% (inactive),–
CCN1CCN(CCNC(=O)c2ccc3c(c2)NC(=O)/C(=C\c2ccc(OC)c(OC)c2)S3)CC1,–,31.6 µM (active)
CSc1ccc(/C=C2\NC(=O)NC2=O)cc1,23% (inactive),–
COc1ccccc1OCc1ccc(C(=O)NC(C)c2ccccc2)o1 (centres undefined),–,7.08 µM (active)
Cc1ccn(-c2cccc(-n3ccc(C)n3)n2)n1,11.3% (inactive),–
CCN1CCC(O)(/C=C/c2ccc(C)cc2)C(C(=O)/C=C/c2ccc(C)cc2)C1 (centres undefined),–,14.1 µM (active)
CCN(CC(=O)Nc1ccccc1C(F)(F)F)C(=O)CSCc1c(C)noc1C,1.18% (inactive),–
COc1ccc(-c2nc3cc([N+](=O)[O-])ccc3o2)cc1OC,13.9% (inactive),–
O=C(Nc1ccccc1)Nc1ccc(C(F)(F)F)cn1,-9.65% (inactive),–

SMILES,"activity change, negative = inhibition",Potency
Cc1ccc(C)c(C(=O)COC(=O)Cn2[nH]c(=O)c3ccccc3c2=O)c1,6.08% (inactive),–
O=C(NCC1CCCCC1)c1cc(S(=O)(=O)N2CCCCC2)ccc1N1CCOCC1,6.19% (inactive),–
CCCCC/C=C/C1=CC(=O)C[C@H](c2ccc(Cl)cc2)C1,-4.66% (inactive),–
CC(C)c1cc(C(N)=O)c(NC(=O)c2cccc(COc3ccc(Br)cc3)c2)s1,–,10 µM (active)
Cc1nc(-c2ccc(F)cc2)c(CC(=O)Nc2cc(S(=O)(=O)N3CCCCC3)ccc2C)s1,-18.8% (inactive),–
Cc1ccc(Nc2nc(N3CCOCC3)nc(N3CCOCC3)n2)cc1Cl,4.85% (inactive),–
COc1ccccc1OCc1nnc(SCC(N)=O)n1-c1ccccc1,7.37% (inactive),–
COc1cc2c(cc1OC)C(c1ccc(C)o1)CC(=O)N2 (centres undefined),-1.02% (inactive),–
O=C(Nc1ccncc1)c1ccc(Cl)c([N+](=O)[O-])c1,-0.941% (inactive),–
N#Cc1ccc(C(=O)Nc2nc(-c3cccs3)c(C(=O)C(F)(F)F)s2)cc1,–,11.2 µM (active)
Cn1c(SCC(=O)Nc2ccc(N3CCOCC3)cc2)nnc1C(F)(F)F,-2.32% (inactive),–
OC(c1ccccc1)C(CN1CCOCC1)c1ccccc1 (centres undefined),–,12.6 µM (active)
COc1ccccc1C(=O)COC(=O)COc1ccc(C#N)cc1,12.2% (inactive),–
O=C(CNC(=O)c1ccccc1F)OCC(=O)c1c[nH]c2ccccc12,7.77% (inactive),–
COc1cccc(NS(=O)(=O)c2ccc(-c3coc(C)n3)cc2)c1,-9.58% (inactive),–
O=C(CNC(=O)c1n[nH]c2ccccc12)Nc1cc(Cl)ccc1Cl,3.28% (inactive),–
Oc1c(C=Nc2cccc3nsnc23)ccc2ccccc12,-29.7% (inactive),–
CCCN(C(=O)c1nc2nccc(C)n2n1)c1c(N)n(Cc2ccccc2)c(=O)[nH]c1=O,-3.26% (inactive),–
O=C(O)c1ccccc1-c1ccccc1C(=O)Nc1nccs1,7.11% (inactive),–
COc1cccc(CSc2nc3nc(C)cc(C)n3n2)c1,-14.8% (inactive),–
